Reference: the supplement of paper PMC11732987, “Enantioselective OTUD7B fragment discovery through chemoproteomics screening and high-throughput optimisation” (Communications Chemistry, 2025)

Biological target: T1, USP38 (UniProt Q8NB14)
T1 sequence (whole entry): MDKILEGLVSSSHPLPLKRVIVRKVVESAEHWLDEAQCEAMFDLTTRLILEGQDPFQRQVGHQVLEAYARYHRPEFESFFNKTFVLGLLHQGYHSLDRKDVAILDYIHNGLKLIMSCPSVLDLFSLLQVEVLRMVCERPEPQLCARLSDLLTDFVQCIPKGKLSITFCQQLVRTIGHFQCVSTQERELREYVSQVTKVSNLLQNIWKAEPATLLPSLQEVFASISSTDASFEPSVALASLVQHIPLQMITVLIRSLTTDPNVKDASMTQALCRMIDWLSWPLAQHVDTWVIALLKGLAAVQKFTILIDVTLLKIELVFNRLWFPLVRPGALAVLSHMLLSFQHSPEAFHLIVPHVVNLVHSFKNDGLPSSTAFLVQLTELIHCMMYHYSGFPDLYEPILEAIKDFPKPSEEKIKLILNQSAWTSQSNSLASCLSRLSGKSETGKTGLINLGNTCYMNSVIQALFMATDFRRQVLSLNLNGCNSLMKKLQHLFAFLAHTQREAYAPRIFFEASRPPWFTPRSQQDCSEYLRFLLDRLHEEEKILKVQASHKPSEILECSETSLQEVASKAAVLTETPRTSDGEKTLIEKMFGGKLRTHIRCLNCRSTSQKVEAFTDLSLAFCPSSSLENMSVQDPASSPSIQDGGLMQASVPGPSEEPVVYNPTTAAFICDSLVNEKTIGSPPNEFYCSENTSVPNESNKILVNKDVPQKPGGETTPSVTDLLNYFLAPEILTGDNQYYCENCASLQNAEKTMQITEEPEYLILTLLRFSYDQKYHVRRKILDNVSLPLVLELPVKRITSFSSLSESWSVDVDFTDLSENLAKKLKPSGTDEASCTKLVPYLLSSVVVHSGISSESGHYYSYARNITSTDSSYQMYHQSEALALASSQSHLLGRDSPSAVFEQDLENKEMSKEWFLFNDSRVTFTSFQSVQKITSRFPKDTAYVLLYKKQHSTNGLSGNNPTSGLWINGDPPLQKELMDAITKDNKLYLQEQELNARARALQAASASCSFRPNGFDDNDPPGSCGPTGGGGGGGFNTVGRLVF
Test: log2 ratio of Biotin-Ahx-Ub-VS probe labelling (compound/DMSO); higher = less target engagement, active = hit call of the paper (q ≤ 0.05, log2 ratio ≤ -1)
Conditions: treatment time: 3 h
How it was run: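 Values are average ratios of compound to vehicle from an unpaired t-test, limited to proteins with at least two unique peptides. HEK293T lysate (495 µg per sample, in Tris/CHAPS/IGEPAL buffer with protease inhibitors) was exposed in triplicate to a concentration series of compound or to vehicle for 3 h, then to Biotin-Ahx-Ub-VS at 0.5 µM final for 1 h. Labelled deubiquitinases were enriched on NeutrAvidin, digested with LysC and trypsin, and analysed by diaPASEF LC-MS/MS. Ratios are given on a log2 scale from Spectronaut label-free protein quantities normalised to the global median.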

Measured: log2 ratio of Biotin-Ahx-Ub-VS probe labelling

O=C(CCl)NC1CCCc2ccccc21 (centres undefined)
inactive: compound concentration: 0.78uM -0.0722 | compound concentration: 1.56uM -0.0473 | compound concentration: 3.13uM -0.124 | compound concentration: 6.25uM -0.102 | compound concentration: 12.5uM -0.214 | compound concentration: 25uM -0.157 | compound concentration: 50uM -0.0382 | compound concentration: 100uM -0.104 | compound concentration: 200uM -0.148
